ELG1 DNA repair – inhibitors of ELG1-dependent DNA repair in HEK293T cells | HEK293T ELG1-luciferase reporter, luminescence, 16 h; DNA damage induced by 5-fluorouridine | 330,000 tested, 2.3% active | AID 504467 | Potency, µM (doses to about 46.1 µM), usual class: inhibitors; also: nearly all actives have a fitted effect of over 55% in size
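Reporter activity after DNA damage by 5-fluorouridine is monitored. Compound-treated cells incubate 16 hr at 37 °C, then ONE-Glo is added for 30 min before luminescence reading.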
MCF10A rereplic – DNA re-replication induction in MCF 10a cells. MCF 10A DNA re-replication, Hoechst nuclear intensity, 48 h. Potency, µM (top dose mostly 46.1 µM), hits mostly activators. 350,000 tested, 2.9% active; also: nearly all actives have a fitted effect of over 50% in size
SW480 rerep – DNA re-replication induction in SW480 cells. SW480 DNA re-replication, Hoechst DNA content imaging, 48 h. Potency, µM (highest dose often 46.1 µM), usual class: activators. 340,000 tested, 1.8% active. AID 624297; also: nearly all actives have a fitted effect of over 55% in size
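DNA re-replication was detected as more nuclei of elevated Hoechst intensity after 48 hr exposure to compound (23 nL pinned per well of 250 cells).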
KB-3-1 tox – KB-3-1 parental cell cytotoxicity; KB-3-1 viability, CellTiter-Glo ATP luminescence, 72 h; 400,000 tested, 1.4% active; Potency, µM (highest dose often 46.1 µM), actives largely listed as cytotoxic; also: nearly all actives have a fitted effect of over 60% in size
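KB-3-1 cells, DMEM (no phenol red) + 10% FBS; compound by pin transfer, 72 h, 37 °C. Readout: CellTiter-Glo luminescence after 10 min. Data normalized, curve-fitted.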
KB-V1 cytotox – kills drug-selected multidrug resistant KB-V1 cells | 400,000 tested, 3.4% active | Potency, µM (titrated, usually from 46.1 µM), most hits filed as cytotoxic | AID 1347076 | KB-V1 MDR cells viability, CellTiter-Glo, 72 h; also: nearly all actives have a fitted effect of over 60% in size
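qHTS viability screen in drug-selected KB-V1 MDR cells: 72 h compound treatment at 37 degrees C, ATP luminescence end point.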
Of the large screens only hits and unclear results are named; the others gave an inactive call. Only some compounds are listed: those with a hit (about 8.1% of all), similar ones and a draw of the others. Calls follow the shape of the dose curve; as a rule, active = well fitted curve in the direction sought with a large enough effect; inconclusive = small, poorly fitted or top-dose-only effect, or another doubt; inactive = no such curve, though single readings can be large; an effect the other way counts as inactive or inconclusive.

COc1ccc(-n2c(=S)[nH]c3cc(C(=O)NCc4ccco4)ccc3c2=O)cc1OC	none
COc1ccc2c(C)cc(SCC#N)nc2c1	MCF10A rereplic inconclusive
CCCCNC(=O)C1(C)CCCCN1C(=O)c1ccc(OC)c(C(F)(F)F)c1 (configuration not stated)	none (no result: ELG1 DNA repair, MCF10A rereplic, SW480 rerep)
Cc1cc(N2CCN(C(c3ccccc3)c3ccccc3)CC2)n2ncnc2n1	MCF10A rereplic inconclusive, KB-V1 cytotox inconclusive (no result: ELG1 DNA repair)
S=C(NCCC1=CCCCC1)Nc1ccc(Cl)cc1	ELG1 DNA repair inconclusive, KB-V1 cytotox 7.3µM
CCOC(=O)N1CC=C2C(C#N)=C(N)C(C#N)(C#N)[C@H](c3ccsc3)[C@H]2C1	KB-3-1 tox inconclusive, KB-V1 cytotox 15µM
Cc1ccc(OCCSc2nc(NC(C)C)nc(NC(C)C)n2)cc1	MCF10A rereplic 13µM, KB-V1 cytotox inconclusive
Cc1c2c(n3c(nc4ccccc43)c1C#N)N(c1ccccc1)CC2	none (no result: KB-3-1 tox, KB-V1 cytotox)
CCCCc1ccc(NC(=O)CSc2nc(=O)n(CCN(C)C)c3c2CCC3)cc1	MCF10A rereplic inconclusive, SW480 rerep inconclusive, KB-3-1 tox inconclusive
CC(C)Cn1nc(NC(=O)C(C)(C)C)c2cc3ccccc3nc21	MCF10A rereplic 23.1µM, SW480 rerep inconclusive
O=C(CC1C(=O)N(c2ccccc2)C(=O)N1Cc1ccc2c(c1)OCO2)Nc1ccccc1 (configuration not stated)	none (no result: ELG1 DNA repair, MCF10A rereplic, SW480 rerep)
O=C(Nc1cc([N+](=O)[O-])ccc1Cl)C(Sc1ccccc1)c1ccccc1 (configuration not stated)	KB-V1 cytotox 15µM
CC1CC(=O)NN=C1c1ccc(NCCO)c([N+](=O)[O-])c1 (configuration not stated)	KB-V1 cytotox 0.13µM
O=C(CN1CCc2ccccc2C1)Nc1ccccc1C(F)(F)F	MCF10A rereplic inconclusive
Cc1c(N=Cc2c(O)n(Cc3ccco3)c(=O)c3ccccc23)c(=O)n(-c2ccccc2)n1C	ELG1 DNA repair 23µM
Cc1ccc(/C=N/Nc2ncc(Cl)cc2Cl)s1	ELG1 DNA repair inconclusive, SW480 rerep 5.8µM, KB-3-1 tox inconclusive, KB-V1 cytotox inconclusive
COC(=O)c1cc(=O)n(Cc2ccco2)c(=Nc2ccc(F)cc2)s1	ELG1 DNA repair inconclusive, MCF10A rereplic inconclusive, KB-3-1 tox inconclusive, KB-V1 cytotox 23µM
O=C(CN(Cc1ccccc1)S(=O)(=O)c1ccccc1)N/N=C/c1ccccc1[N+](=O)[O-]	ELG1 DNA repair inconclusive, KB-V1 cytotox 23µM
C[n+]1ccccc1/C=C1\Sc2ccccc2N1CCO	KB-3-1 tox 21µM
C[C@@H](NC(=O)[C@@H]1CCCN1C(=O)[C@@H]1CCCN1C(=O)OC(C)(C)C)c1ccccc1	none (no result: ELG1 DNA repair, MCF10A rereplic, SW480 rerep)
O=C(CSc1ccc2nnc(CCNC(=O)c3ccccc3)n2n1)NC1CCCC1	none (no result: KB-3-1 tox, KB-V1 cytotox)
CN(CC1CCCO1)S(=O)(=O)c1ccc(C(=O)Nc2nc(-c3ccccn3)cs2)cc1 (configuration not stated)	ELG1 DNA repair inconclusive, KB-3-1 tox 4.1µM
CCCCn1nc(C(=O)Nc2ccc3c(c2)OCO3)c2ccccc2c1=O	ELG1 DNA repair inconclusive, KB-V1 cytotox inconclusive
Cc1ccc(CNC(=O)C(=O)NCC2CCCN2S(=O)(=O)c2cccs2)cc1 (configuration not stated)	KB-V1 cytotox 9.2µM
CC1=CC[C@@]23CCCN2C(=O)CCC[C@H]3C1	ELG1 DNA repair inconclusive
CN(C)S(=O)(=O)c1cccc(-c2nn(-c3ccccc3)cc2/C=C(\C#N)c2nc3ccccc3[nH]2)c1	ELG1 DNA repair 2.6µM, MCF10A rereplic 3.3µM, SW480 rerep inconclusive
COCCNc1nc(NCc2cc(-c3ccc(OC)cc3)no2)c2sccc2n1	KB-3-1 tox inconclusive, KB-V1 cytotox 18µM (no result: ELG1 DNA repair, MCF10A rereplic, SW480 rerep)
CC(C)CC(=O)NC(NC(=S)Nc1sc2c(c1C#N)CCCC2)C(Cl)(Cl)Cl (configuration not stated)	MCF10A rereplic 16.4µM, KB-3-1 tox inconclusive
CCOC(=O)C1=C(C)NC(C)=C(C(=O)OCC)C1C(=O)OCC(=O)NCc1ccccc1	ELG1 DNA repair inconclusive, KB-3-1 tox inconclusive, KB-V1 cytotox inconclusive
CC(C)CNC(=O)CN(C1CCCCC1)S(C)(=O)=O	MCF10A rereplic inconclusive, SW480 rerep 6.51µM
Cc1nc2ccccc2n1CC(=O)N/N=C\C=C\c1ccccc1	ELG1 DNA repair inconclusive, KB-V1 cytotox 21µM
CCOC(=O)/C(C#N)=C/c1cn(CCOc2ccc(OC)cc2)c2ccccc12	ELG1 DNA repair 12µM, MCF10A rereplic 16µM
CC(C)N1C(=O)S/C(=C/c2ccc3c(c2)n(C)c(=O)n3C)C1=O	ELG1 DNA repair inconclusive, MCF10A rereplic inconclusive, SW480 rerep inconclusive, KB-V1 cytotox inconclusive
Cc1cccc2cc(CN(CCCO)C(=O)Nc3cccc(Cl)c3)c(=O)[nH]c12	ELG1 DNA repair 13µM, MCF10A rereplic inconclusive
Cc1cc(C)c[n+](C(C)C(=O)c2ccc(-c3ccccc3)cc2)c1 (configuration not stated)	ELG1 DNA repair inconclusive, KB-3-1 tox 5.8µM
CSc1nc2ccc(S(=O)(=O)N3CCOCC3)cc2s1	none
Cc1ccc(NS(=O)(=O)c2ccc(C)c(NC(=O)COc3ccccc3)c2)c(C)c1	ELG1 DNA repair inconclusive, KB-V1 cytotox 21µM
COc1ccc(CCN(C)c2ccc(S(=O)(=O)N3CCCC3)cc2[N+](=O)[O-])cc1OC	MCF10A rereplic inconclusive, KB-3-1 tox inconclusive, KB-V1 cytotox 2.59µM
Cc1ccc(N2CC(c3nnc(NC(=O)c4ccco4)s3)CC2=O)cc1Cl (configuration not stated)	KB-V1 cytotox inconclusive (no result: ELG1 DNA repair, MCF10A rereplic, SW480 rerep)
CN(CCO)C1=NS(=O)(=O)c2cc([N+](=O)[O-])ccc21	ELG1 DNA repair inconclusive, MCF10A rereplic inconclusive, SW480 rerep inconclusive
COc1cccc(NC(=O)COC(=O)CCC2CCCC2)c1	none
Cc1ccc(OCCCCn2c(CCNC(=O)C(C)(C)C)nc3ccccc32)cc1	none (no result: ELG1 DNA repair, MCF10A rereplic, SW480 rerep)
N#Cc1c(NC(=O)c2ccc([N+](=O)[O-])o2)sc2c1CCC2	ELG1 DNA repair inconclusive, MCF10A rereplic 21µM, SW480 rerep 10µM, KB-3-1 tox 5.2µM, KB-V1 cytotox 18µM
O=CNCCCc1nc2ccccc2n1CCc1ccccc1	none
Cc1ccc(C(=O)c2cnc3ccccc3c2-c2ccccc2)cc1	ELG1 DNA repair inconclusive, MCF10A rereplic inconclusive, KB-V1 cytotox 16µM
CCNC(=S)NNC(=O)c1cc(-c2ccccc2C)nc2ccccc12	KB-V1 cytotox 16.4µM
CCS(=O)(=O)N1Cc2ccccc2CC1C(=O)Nc1nc2c(C)cccc2s1 (configuration not stated)	ELG1 DNA repair inconclusive, KB-V1 cytotox 2.9µM
CN(C)c1ccc(CN(C(=O)C2COc3ccccc3O2)C2CCS(=O)(=O)C2)cc1 (configuration not stated)	MCF10A rereplic inconclusive, KB-V1 cytotox 18µM

High-throughput results as filed in PubChem.
